# Target: NDE1
# Experiment: pooled miR-30 sensor sort-seq; sequence = guide strand
# Settings: shRNA
# Further: reference of the scale not given here.
row,Sequence,sensor-assay potency score (higher = more potent)
1,TTTTCGGACAGGAGGTCTCTGT,-0.635
2,TCTCTGAACAGATTCCAGGAGA,-0.696
3,TTAAACTTGAGCTGGGTCCTCG,-0.477
4,TTTGCTTGCTCCAGCTCTCTGA,-0.321
5,TTCAGCTTCATATTCTCGGCTT,0.137
6,TTGCTTGCTCCAGCTCTCTGAT,-1.21
7,TCTGTTTGTAGGTCATCGCCAG,-0.347
8,TTCAATTTGTTGCAGCTGCGTC,-0.561
9,TTCTCGGAGTTCCTCTTGCGTA,-1.4
10,TCTTCGAGAGACATGATCGTGG,-0.394
11,TTGATTTGGACAACCAGCGGCA,-0.226

# Target: NDUFA7
# Experiment: as above
# Settings: shRNA
row,Sequence,sensor-assay potency score (higher = more potent)
1,TTCGCTTGGAGATCTCCTGGTA,0.453
2,TAGCGTAGCTGCAGCTTCCCCT,-0.864
3,AATTAGGTCACATTCTCCCTGG,-0.0171
4,ATTGTTGGAGAGCTTGTGGCTA,-0.402
5,TTGTTGGAGAGCTTGTGGCTAG,-0.163
6,TCTCAGTGGCAGCTACAGCAGA,-0.927
7,TCGCTTGGAGATCTCCTGGTAG,-0.223
8,TTGTGGCTAGGACCCACAGGGA,-1.83
9,TAAAACTAGAAGTGATACCTGA,0.222
10,TACAGCAGAGCTCTCTGCTGGC,-0.355
11,TCTCCTGGTAGCGTAGCTGCAG,-1.09
12,AGGAGCTGGAGTCACCGCCTTC,-1.6

# Target: NDUFA9
# Experiment: as above
# Settings: shRNA
row,Sequence,sensor-assay potency score (higher = more potent)
1,TTGATGACCACATTGCTGTGTT,0.542
2,TGTGTTGTACTACTCGTCGGAT,-0.517
3,TTAAGGAATCTATCCTCTCTTC,-0.535
4,TTGCTGTGTTGTACTACTCGTC,-0.266
5,TTAACTGCATTAACAATTCCTT,-0.73
6,TTTAACTGTCTTCCAGCCCAAG,-1.24
7,TTATTTCAAAGACTCTTGCTAC,-0.0759
8,TTCAACTCCAGCTTCCTTGGAC,0.368
9,TATAGGACCAAACCGATGCATA,-1.43
10,TACTTTCTCTCCAACAGCCTTA,0.0635
11,TAGAATCTTTATCTCTCGCGTC,-0.0518
12,TGACTGAGGAACGTCCACCTTT,-0.755

# Target: NDUFAB1
# Experiment: as above
# Settings: shRNA
row,Sequence,sensor-assay potency score (higher = more potent)
1,TTTACTGAAAGCTTCTCTGGGT,0.584
2,TGTAACTCTACCAGGAACCTGC,0.262
3,TAATCTACAATTTCTTGTGGAC,-0.35
